The full data set covers some 7,900 targets. This sample favours those with a hit. About 0.6% of all pairs of compound and target were hits.
These targets were tested with CC1=NC(=CC=C1)C2=C(N=C(N2)C(C)(C)C)C3=CC4=NC=CN=C4C=C3 (assay: log2 fold change, soluble protein after heating vs DMSO (PISA); higher = thermal stabilisation; K562 cells, 10 uM, 30 min; active = over 0.2 and 3.5 SD of the protein, either way, in both replicates (recomputed)).
Procedure, shortened: (§1)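 K562 cells at 2×10^6 cells/mL were treated with 10 μM compound for 30 min. Aliquots were heated for 3 min across 48°C-58°C, pooled, and extracted in PBS with 0.5% NP-40 at 4°C; soluble protein was the supernatant after 21,000xg for 90 min. Soluble protein was quantified by TMTpro 16plex LC-MS/MS with channel sums equalised, and reported as log2 fold change in thermal stability against DMSO controls, with values from duplicates.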
UniProt O95819, sequence (O95819 whole entry, looked up): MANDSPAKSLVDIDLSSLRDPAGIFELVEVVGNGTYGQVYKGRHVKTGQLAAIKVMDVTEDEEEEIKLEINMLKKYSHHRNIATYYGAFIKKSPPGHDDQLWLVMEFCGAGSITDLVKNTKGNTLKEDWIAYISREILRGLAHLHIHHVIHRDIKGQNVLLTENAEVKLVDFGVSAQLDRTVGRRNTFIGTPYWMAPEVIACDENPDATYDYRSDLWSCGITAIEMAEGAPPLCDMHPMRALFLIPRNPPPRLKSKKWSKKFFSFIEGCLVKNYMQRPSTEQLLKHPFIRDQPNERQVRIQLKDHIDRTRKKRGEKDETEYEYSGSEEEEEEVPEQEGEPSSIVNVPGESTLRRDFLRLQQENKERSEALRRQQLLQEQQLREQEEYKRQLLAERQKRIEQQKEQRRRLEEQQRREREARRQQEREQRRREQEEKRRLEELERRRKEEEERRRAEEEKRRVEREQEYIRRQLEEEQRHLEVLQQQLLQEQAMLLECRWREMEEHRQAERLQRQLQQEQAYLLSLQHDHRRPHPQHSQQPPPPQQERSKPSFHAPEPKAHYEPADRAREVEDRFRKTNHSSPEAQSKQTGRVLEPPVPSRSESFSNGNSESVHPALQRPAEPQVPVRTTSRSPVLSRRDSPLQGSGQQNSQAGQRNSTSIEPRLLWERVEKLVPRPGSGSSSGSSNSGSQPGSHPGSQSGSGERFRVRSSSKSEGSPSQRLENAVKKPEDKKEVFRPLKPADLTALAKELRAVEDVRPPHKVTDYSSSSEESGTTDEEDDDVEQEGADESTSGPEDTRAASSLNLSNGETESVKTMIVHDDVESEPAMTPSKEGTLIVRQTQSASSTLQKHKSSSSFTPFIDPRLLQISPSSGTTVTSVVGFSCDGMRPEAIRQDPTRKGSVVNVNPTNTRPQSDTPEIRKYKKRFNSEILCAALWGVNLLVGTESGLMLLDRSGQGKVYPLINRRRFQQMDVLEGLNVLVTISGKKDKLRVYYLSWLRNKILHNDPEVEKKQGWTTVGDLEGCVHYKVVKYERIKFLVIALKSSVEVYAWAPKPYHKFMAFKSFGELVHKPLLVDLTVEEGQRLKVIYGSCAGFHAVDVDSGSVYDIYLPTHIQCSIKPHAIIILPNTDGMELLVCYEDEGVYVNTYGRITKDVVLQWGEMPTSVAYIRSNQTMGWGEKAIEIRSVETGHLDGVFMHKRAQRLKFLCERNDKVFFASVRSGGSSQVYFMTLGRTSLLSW
UniProt Q9UBF1, sequence (Q9UBF1 whole entry, looked up): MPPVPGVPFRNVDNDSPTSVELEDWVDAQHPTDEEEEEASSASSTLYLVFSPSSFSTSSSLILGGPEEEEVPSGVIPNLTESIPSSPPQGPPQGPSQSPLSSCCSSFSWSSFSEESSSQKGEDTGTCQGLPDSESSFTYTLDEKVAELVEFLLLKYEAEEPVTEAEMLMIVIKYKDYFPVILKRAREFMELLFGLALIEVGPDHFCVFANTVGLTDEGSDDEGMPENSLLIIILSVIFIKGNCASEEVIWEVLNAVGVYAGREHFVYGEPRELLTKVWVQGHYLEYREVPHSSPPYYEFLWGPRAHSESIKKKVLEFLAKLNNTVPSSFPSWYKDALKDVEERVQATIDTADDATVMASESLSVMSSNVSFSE
UniProt Q9UHB6, sequence (Q9UHB6 whole entry, looked up): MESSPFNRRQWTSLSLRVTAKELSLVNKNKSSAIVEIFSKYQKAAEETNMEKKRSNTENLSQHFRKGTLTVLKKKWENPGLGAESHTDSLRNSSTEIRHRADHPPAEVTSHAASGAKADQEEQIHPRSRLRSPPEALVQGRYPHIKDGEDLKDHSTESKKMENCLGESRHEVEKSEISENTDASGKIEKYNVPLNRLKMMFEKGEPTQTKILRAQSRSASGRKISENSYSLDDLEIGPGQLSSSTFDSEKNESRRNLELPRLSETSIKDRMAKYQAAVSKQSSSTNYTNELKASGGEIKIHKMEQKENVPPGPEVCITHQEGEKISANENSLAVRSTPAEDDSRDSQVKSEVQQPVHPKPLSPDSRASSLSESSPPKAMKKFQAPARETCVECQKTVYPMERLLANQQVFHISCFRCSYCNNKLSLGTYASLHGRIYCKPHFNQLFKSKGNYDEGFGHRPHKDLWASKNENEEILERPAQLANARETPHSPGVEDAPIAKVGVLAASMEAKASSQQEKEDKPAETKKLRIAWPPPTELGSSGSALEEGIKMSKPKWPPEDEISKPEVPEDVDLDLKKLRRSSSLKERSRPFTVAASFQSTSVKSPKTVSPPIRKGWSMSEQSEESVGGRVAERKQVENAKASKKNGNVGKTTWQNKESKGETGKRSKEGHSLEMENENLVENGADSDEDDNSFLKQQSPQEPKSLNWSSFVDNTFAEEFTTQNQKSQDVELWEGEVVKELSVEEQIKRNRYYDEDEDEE
UniProt Q9Y2U8, sequence (Q9Y2U8 whole entry, looked up): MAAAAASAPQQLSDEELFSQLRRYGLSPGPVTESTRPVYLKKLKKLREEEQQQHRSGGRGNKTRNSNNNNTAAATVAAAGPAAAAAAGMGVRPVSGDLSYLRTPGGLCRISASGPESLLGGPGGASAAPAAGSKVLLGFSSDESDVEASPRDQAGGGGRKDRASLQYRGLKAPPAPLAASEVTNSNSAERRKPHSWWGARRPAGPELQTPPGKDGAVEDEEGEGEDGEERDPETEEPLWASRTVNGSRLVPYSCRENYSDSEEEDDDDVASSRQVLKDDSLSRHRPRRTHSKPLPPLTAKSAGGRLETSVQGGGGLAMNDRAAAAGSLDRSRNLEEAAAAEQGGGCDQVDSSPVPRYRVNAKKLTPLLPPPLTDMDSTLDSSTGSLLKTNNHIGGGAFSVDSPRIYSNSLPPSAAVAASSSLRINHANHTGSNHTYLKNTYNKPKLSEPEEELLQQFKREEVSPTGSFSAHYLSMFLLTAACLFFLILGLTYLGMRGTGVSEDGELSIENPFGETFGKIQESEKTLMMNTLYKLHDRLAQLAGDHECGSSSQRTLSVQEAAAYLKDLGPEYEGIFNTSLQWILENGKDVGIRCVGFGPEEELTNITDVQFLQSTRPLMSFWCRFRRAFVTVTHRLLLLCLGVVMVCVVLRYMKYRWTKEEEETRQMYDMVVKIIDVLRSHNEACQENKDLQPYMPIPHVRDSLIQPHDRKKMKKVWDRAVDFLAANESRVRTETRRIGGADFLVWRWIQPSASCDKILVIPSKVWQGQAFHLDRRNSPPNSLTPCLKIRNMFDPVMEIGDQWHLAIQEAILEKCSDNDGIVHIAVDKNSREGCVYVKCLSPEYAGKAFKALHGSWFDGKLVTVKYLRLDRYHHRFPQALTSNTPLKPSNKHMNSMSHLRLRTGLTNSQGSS
UniProt P13473, sequence (P13473 whole entry, looked up): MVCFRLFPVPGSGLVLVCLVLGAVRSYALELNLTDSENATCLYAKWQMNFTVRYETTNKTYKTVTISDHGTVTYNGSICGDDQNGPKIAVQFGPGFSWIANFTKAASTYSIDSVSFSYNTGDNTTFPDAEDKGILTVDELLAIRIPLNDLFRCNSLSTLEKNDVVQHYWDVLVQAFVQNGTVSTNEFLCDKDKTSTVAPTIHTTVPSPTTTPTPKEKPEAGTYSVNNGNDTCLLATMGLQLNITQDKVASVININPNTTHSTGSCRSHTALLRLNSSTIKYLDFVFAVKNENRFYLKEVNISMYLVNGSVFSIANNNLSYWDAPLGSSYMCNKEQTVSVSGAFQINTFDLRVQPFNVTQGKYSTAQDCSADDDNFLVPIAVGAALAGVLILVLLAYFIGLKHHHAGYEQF
UniProt Q14739, sequence (Q14739 whole entry, looked up): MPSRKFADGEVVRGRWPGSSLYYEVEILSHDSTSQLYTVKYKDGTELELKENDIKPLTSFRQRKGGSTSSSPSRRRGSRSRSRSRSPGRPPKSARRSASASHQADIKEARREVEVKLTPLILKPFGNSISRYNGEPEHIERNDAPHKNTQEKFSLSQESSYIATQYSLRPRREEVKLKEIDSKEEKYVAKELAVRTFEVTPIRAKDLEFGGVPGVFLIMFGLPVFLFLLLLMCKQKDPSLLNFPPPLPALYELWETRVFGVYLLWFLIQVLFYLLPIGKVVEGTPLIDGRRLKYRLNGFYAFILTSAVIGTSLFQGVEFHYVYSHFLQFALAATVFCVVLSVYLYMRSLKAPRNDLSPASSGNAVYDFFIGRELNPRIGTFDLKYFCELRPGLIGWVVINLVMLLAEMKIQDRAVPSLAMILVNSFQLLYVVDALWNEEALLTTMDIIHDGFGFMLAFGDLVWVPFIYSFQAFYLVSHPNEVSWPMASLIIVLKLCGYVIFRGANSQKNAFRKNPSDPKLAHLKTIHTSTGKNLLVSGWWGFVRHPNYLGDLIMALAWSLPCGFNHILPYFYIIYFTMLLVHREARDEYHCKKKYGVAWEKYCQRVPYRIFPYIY
UniProt Q8TBB5, sequence (Q8TBB5 whole entry, looked up): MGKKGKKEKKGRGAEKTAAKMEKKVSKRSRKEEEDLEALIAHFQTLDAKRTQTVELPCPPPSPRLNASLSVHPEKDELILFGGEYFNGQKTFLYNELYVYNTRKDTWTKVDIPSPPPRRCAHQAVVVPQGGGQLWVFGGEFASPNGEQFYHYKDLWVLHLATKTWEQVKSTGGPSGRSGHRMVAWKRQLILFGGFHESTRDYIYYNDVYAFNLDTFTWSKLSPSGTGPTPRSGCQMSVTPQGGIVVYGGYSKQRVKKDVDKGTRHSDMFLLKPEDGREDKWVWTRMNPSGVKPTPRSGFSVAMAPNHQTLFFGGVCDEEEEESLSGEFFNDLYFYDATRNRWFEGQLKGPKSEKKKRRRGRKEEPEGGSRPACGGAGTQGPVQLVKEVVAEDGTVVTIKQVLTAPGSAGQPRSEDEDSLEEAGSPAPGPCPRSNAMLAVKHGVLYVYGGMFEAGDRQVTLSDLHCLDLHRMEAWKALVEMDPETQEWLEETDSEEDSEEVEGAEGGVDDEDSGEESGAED
UniProt Q96A72, sequence (Q96A72 whole entry, looked up): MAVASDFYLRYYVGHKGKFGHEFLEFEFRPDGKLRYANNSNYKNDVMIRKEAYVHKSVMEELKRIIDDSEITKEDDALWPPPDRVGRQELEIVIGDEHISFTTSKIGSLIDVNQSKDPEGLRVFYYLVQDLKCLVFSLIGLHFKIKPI
LIMA1 isoform 4 (UniProt Q9UHB6) was tested, and the log2 fold change was 0.033 (inactive).
MAGEC2 (UniProt Q9UBF1) was tested, and the log2 fold change was 0.057 (inactive).
With MAP2K3 isoform 3 (UniProt P46734) the log2 fold change was -0.08 (inactive).
With MAGEA9 (UniProt P43362) the log2 fold change was -0.087 (inactive).
ILVBL (UniProt A1L0T0) was tested, and the log2 fold change was -0.051 (inactive).
For MDN1 (UniProt Q9NU22), the log2 fold change was 0.061 (inactive).
In the case of KIF21A isoform 4 (UniProt Q7Z4S6), the log2 fold change is reported as -0.043 (inactive).
In the case of LNPK (UniProt Q9C0E8), the log2 fold change is reported as 0.016 (inactive).
In the case of LRBA (UniProt P50851), the log2 fold change is reported as 0.001 (inactive).
For LEMD3 (UniProt Q9Y2U8), the log2 fold change was -0.017 (inactive).
With LAMP2 (UniProt P13473) the log2 fold change was 0.066 (inactive).
In the case of KLHDC4 (UniProt Q8TBB5), the log2 fold change is reported as -0.092 (inactive).
In the case of LBR (UniProt Q14739), the log2 fold change is reported as 0.045 (inactive).
For KHDC4 (UniProt Q7Z7F0), the log2 fold change was 0.071 (inactive).
In the case of MAP4K4 isoform 3 (UniProt O95819), the log2 fold change is reported as 0.012 (inactive).
In the case of LEMD2 (UniProt Q8NC56), the log2 fold change is reported as 0.051 (inactive).

The targets below were run with CCCCN(Cc1ccc(C(=O)NO)cc1)C(=O)Nc1ccccc1 [Nexturastat A] in the same assay as above.
Procedure, shortened: as §1
For MCUR1 (UniProt Q96AQ8), the log2 fold change was -0.06 (inactive).
ITPRIP (UniProt Q8IWB1) was tested, and the log2 fold change was 0.005 (inactive).
With MAP2K1 (UniProt Q02750) the log2 fold change was -0.061 (inactive).
For LPGAT1 (UniProt Q92604), the log2 fold change was 0.036 (inactive).
LMNB1 (UniProt P20700) was tested, and the log2 fold change was -0.045 (inactive).
In the case of LTV1 (UniProt Q96GA3), the log2 fold change is reported as 0.248 (inactive).
For MAIP1 (UniProt Q8WWC4), the log2 fold change was -0.033 (inactive).
MIER1 isoform 12 (UniProt Q8N108) was tested, and the log2 fold change was 0.306 (active).
For KCT2 (UniProt Q8NC54), the log2 fold change was -0.102 (inactive).
With KPNA4 (UniProt O00629) the log2 fold change was -0.008 (inactive).
With MAPK12 (UniProt P53778) the log2 fold change was -0.112 (inactive).
With LDLR (UniProt P01130) the log2 fold change was 0 (inactive).
For LMF2 (UniProt Q9BU23), the log2 fold change was -0.022 (inactive).
With LTN1 isoform 3 (UniProt O94822) the log2 fold change was 0.104 (inactive).
In the case of LRPPRC (UniProt P42704), the log2 fold change is reported as 0.282 (inactive).
For MAD2L1 (UniProt Q13257), the log2 fold change was -0.103 (inactive).
With LARP4B (UniProt Q92615) the log2 fold change was 0.127 (inactive).
In the case of ILK (UniProt Q13418), the log2 fold change is reported as 0.135 (inactive).
For LTO1 (UniProt Q8WV07), the log2 fold change was 0.245 (inactive).
KIF3A (UniProt Q9Y496) was tested, and the log2 fold change was 0.029 (inactive).
With MAP3K20 (UniProt Q9NYL2) the log2 fold change was 0.062 (inactive).
MAGOHB (UniProt Q96A72) was tested, and the log2 fold change was -0.026 (inactive).
For MAP3K4 isoform 2 (UniProt Q9Y6R4), the log2 fold change was 0.008 (inactive).
With LIMA1 isoform 4 (UniProt Q9UHB6) the log2 fold change was 0.004 (inactive).
With MAGEC2 (UniProt Q9UBF1) the log2 fold change was 0 (inactive).
In the case of MAP2K3 isoform 3 (UniProt P46734), the log2 fold change is reported as 0.103 (inactive).
For MAGEA9 (UniProt P43362), the log2 fold change was 0.005 (inactive).
ILVBL (UniProt A1L0T0) was tested, and the log2 fold change was 0.007 (inactive).
With MDN1 (UniProt Q9NU22) the log2 fold change was -0.009 (inactive).
KIF21A isoform 4 (UniProt Q7Z4S6) was tested, and the log2 fold change was 0.106 (inactive).
In the case of LNPK (UniProt Q9C0E8), the log2 fold change is reported as -0.023 (inactive).
With LRBA (UniProt P50851) the log2 fold change was -0.046 (inactive).
For LEMD3 (UniProt Q9Y2U8), the log2 fold change was 0.026 (inactive).
For LAMP2 (UniProt P13473), the log2 fold change was -0.104 (inactive).
With KLHDC4 (UniProt Q8TBB5) the log2 fold change was 0.18 (inactive).
For LBR (UniProt Q14739), the log2 fold change was -0.108 (inactive).
With KHDC4 (UniProt Q7Z7F0) the log2 fold change was 0.068 (inactive).
For MAP4K4 isoform 3 (UniProt O95819), the log2 fold change was 0.033 (inactive).
For LEMD2 (UniProt Q8NC56), the log2 fold change was -0.002 (inactive).

Source: the supplement of paper PMC10849652
